Legend:
Conditions in all cases: concentration: 1 μM, replicates: in singlicate; n = 1
TTK = tested on: TTK
TXK = tested on: TXK
[1] = tested on: TYK2(JH1domain-catalytic)
[2] = tested on: TYK2(JH2domain-pseudokinase)
TYRO3 = tested on: TYRO3
ULK1 = tested on: ULK1
ULK2 = tested on: ULK2
ULK3 = tested on: ULK3
VEGFR2 = tested on: T1, VEGFR2
T1 construct: gene KDR

VPS34 = tested on: T2, VPS34
T2 construct: gene PIK3C3

VRK2 = tested on: VRK2
WEE1 = tested on: WEE1
WEE2 = tested on: WEE2
WNK1 = tested on: WNK1
WNK2 = tested on: WNK2
WNK3 = tested on: WNK3
WNK4 = tested on: WNK4
YANK1 = tested on: T3, YANK1
T3 construct: gene STK32A

YANK2 = tested on: T4, YANK2
T4 construct: gene STK32B

YANK3 = tested on: T5, YANK3
T5 construct: gene STK32C
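Also: KINOMEscan kinase panel screen.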

SMILES	%Inh (TTK) [%]	%Inh (TXK) [%]	%Inh [1] [%]	%Inh [2] [%]	%Inh (TYRO3) [%]	%Inh (ULK1) [%]	%Inh (ULK2) [%]	%Inh (ULK3) [%]	%Inh (VEGFR2) [%]	%Inh (VPS34) [%]	%Inh (VRK2) [%]	%Inh (WEE1) [%]	%Inh (WEE2) [%]	%Inh (WNK1) [%]	%Inh (WNK2) [%]	%Inh (WNK3) [%]	%Inh (WNK4) [%]	%Inh (YANK1) [%]	%Inh (YANK2) [%]	%Inh (YANK3) [%]
NC(=O)c1nnc2ccccc2c1N	12	4	44	38	2	24	0	29	16	20	4	9	20	8	0	0	9	23	0	0
Cc1cccc(-c2nc(Nc3ccncc3)c3ccccc3n2)n1 [GW855857]	10	11	8	40	0	0	0	8	0	52	0	23	8	0	0	0	0	0	0	0
Cc1cc(NCC(c2ccccc2)c2ccccc2)nc(NCc2ccc(C(F)(F)F)cc2)n1 [GW497681]	0	0	9	23	0	0	0	0	0	0	0	11	0	0	0	27	37	0	0	0
COc1cc(Nc2nccc(N3CCC(NC(=O)Nc4cc(C)ccc4C)C3)n2)cc(OC)c1OC (centres unmarked) [GSK1379762]	16	13	39	3	0	19	4	92.4	0	0	0	32	9	1	0	8	25	8	0	10
COc1ccc(Nc2nccc(NCCNC(=O)Nc3ccccc3F)n2)cc1 [GSK1379901]	0	24	26	28	0	0	0	37	0	0	0	13	0	11	0	29	37	0	0	0
COc1ccccc1-c1ccc2c(NC(=O)C3CC3)n[nH]c2n1 [SB-711239]	21	0	0	18	0	63	0	100	0	15	21	8	5	7	0	37	0	15	0	20
Nc1ncnc2[nH]c(-c3ccccc3)nc12 [AH5015]	0	34	38	99.3	0	33	5	20	0	0	30	0	0	10	9	13	19	98	4	9
Cl.NC(=O)c1cccc(Nc2nccc(Nc3ccc(Oc4cccc(Cl)c4)c(Cl)c3)n2)c1 [GW659008]	29	0	39	18	10	6	0	0	0	9	0	0	12	0	0	15	0	3	2	28
O=C(Nc1n[nH]c2cc(-c3cccc(F)c3F)ccc12)C1CC1 [SB-733894]	1	0	1	0	0	0	51	4	20	0	0	0	0	0	0	0	0	0	0	0
COc1ccc(Nc2nccc(-c3cccc(NC(=O)c4cc5cc(F)ccc5[nH]4)c3)n2)cc1 [GSK1229782]	13	17	41	47	23	16	0	23	4	33	27	33	16	11	12	31	59	3	0	30

Source: article PMC5540273 (PLoS ONE, 2017)
